Source: PubChem (National Center for Advancing Translational Sciences (NCATS))
ERK EGF block = blocks ERK signaling stimulated by EGF | HEK293-V1b, EGF-stimulated phospho-ERK AlphaScreen | Potency, µM (series often up to 11.5 µM), hits mostly inhibitors | actives 0.41% (n = 130,000) | AID 1454; active = well fitted inhibition curve with a large enough effect; also: nearly all actives have a fitted effect of over 55% in size
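Homogeneous cell-based phospho-ERK assay: HEK293/V1b cells in 1% FBS, compound 30 min then EGF 5 min, AlphaScreen luminescence. Activity normalized between DMSO and 25 nM EGF controls; AC50 from Hill modelling.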
Numbers stand for hits; - = inactive; ! = repeats disagree. The full list was thinned out, with hits kept by preference.

SMILES	ERK EGF block
Cc1cnc(CNc2ncncc2-c2ccccc2C(F)(F)F)cn1	-
CC1(C)CC[C@]2(C(=O)O)CC[C@@]3(C)C(=CCC4[C@@]5(C)CCC(O)[C@@](C)(CO)C5CC[C@@]43C)C2C1 (stereo partly drawn)	-
O=C(NCCCOc1cccc(CN2CCCCC2)c1)c1ccc(Cl)c(Cl)c1	-
CCC1=C2CC[C@H]3C(=O)NC(=O)[C@H]3[C@H]2[C@@]2(C)C(=NCCOC)OC(=O)N2C1=O	-
C=C(C(C)=O)C(O)c1ccc2ccccc2c1 (stereo not drawn)	-
Cc1cnc(CN2CCc3c([nH]c4ccccc34)C2CC(C)C)[nH]1 (stereo not drawn)	-
COc1ccc([C@@H]2OC2(C(N)=O)C(N)=O)cc1	-
Nc1nc(-c2ccc([N+](=O)[O-])cc2)c(C(=O)Nc2ccc(Cl)cc2)s1	-
O=C1CCC/C1=C\c1ccccc1	-
O=C(O)C(Oc1ccc2ccc(=O)oc2c1)c1ccccc1 (stereo not drawn)	-
N=c1n(CCN2CCCCC2)c2ccccc2n1CC(=O)c1ccc(Cl)c(Cl)c1	28µM
CCCn1c(C)nc2c(N(C)CCN(C)C)nc(C)nc21	-
COc1ccc(C(=O)N2CCC3(CCCN(c4cccc(-c5ccccc5)c4)C3)CC2)cc1	-
COc1cc2ncnc(NCc3ccc(C)o3)c2cc1OC	28µM
CNC(=O)Oc1ccc2c(c1)[C@@]1(C)CCN(C)C1N2C (stereo partly drawn)	-
C/C=C\C[C@H](C)[C@H](O)[C@H]1C(=O)N[C@@H](CC)C(=O)N(C)CC(=O)N(C)[C@@H](CC(C)C)C(=O)N[C@@H](C(C)C)C(=O)N(C)[C@@H](CC(C)C)C(=O)N[C@@H](C)C(=O)N[C@@H](C)C(=O)N(C)[C@@H](CC(C)C)C(=O)N(C)[C@@H](CC(C)C)C(=O)N(C)[C@@H](C(C)C)C(=O)N1C	-
O=C(/C=C/c1cccc([N+](=O)[O-])c1)Nc1ccccc1N1CCOCC1	-
O=C(O)Cc1sc(-c2ccccc2Cl)nc1-c1ccccc1	-
Cc1ccc(NC(=S)NC(=O)c2ccc(F)cc2)cc1S(=O)(=O)Nc1cccc(Cl)c1	-
COc1ccc(C2c3c(ncn(CCCO)c3=N)Oc3ccc4ccccc4c32)cc1OC (stereo not drawn)	-
CCCn1c(-c2ccc(F)cc2)nc2c(NCCCN3CCOCC3)nc(C)nc21	-
CCCn1c(-c2ccc(F)cc2)nc2c(NCCCCN(C)C)nc(C)nc21	-
C=CCOC(=O)C1=C(C)Nc2[nH]c(=O)[nH]c(=O)c2C1c1ccccc1 (stereo not drawn)	-
Cc1ccc(NC(=O)c2cccs2)cc1S(=O)(=O)Nc1cccc(Cl)c1	20µM
N#C/C(=C\c1ccc(-c2ccccc2[N+](=O)[O-])o1)C(N)=O	-
SMILES	ERK EGF block
O=C(Nc1cccc(F)c1)N1CC2(CCN(C(=O)c3cccc(F)c3)CC2)C1	-
Cc1cc2ccccn2c1C(=O)c1cc([N+](=O)[O-])cc([N+](=O)[O-])c1	28µM
COc1ccc(-c2nc3cnc(N4CCNCC4)nc3n(CCc3ccccc3)c2=O)cc1	-
COc1ccccc1-c1cn[nH]c1-c1ccc(OCc2ccccc2)cc1O	-
CCOC(=O)c1c(NC(=O)c2ccc(C)cc2)sc2c1CC(C)(C)NC2(C)C	-
COc1ccc(C2C(C#N)=C(N)Nc3nc4ccccc4n32)cc1 (stereo not drawn)	-
COC(=O)NC(c1ccc2c(c1)OCO2)C(C(=O)OC)C(=O)OC (stereo not drawn)	-
CC(=O)/C=C/c1ccccc1O	-
COc1ccc(CCN2C(=O)CC(NNC(=O)c3ccccc3Br)C2=O)cc1 (stereo not drawn)	-
Cn1c(=O)cc2c3c(c(N4CCCCC4)ccc31)C(=O)c1ccccc1-2	22µM
Cc1nn(CC(=O)NCCc2ccccc2)c(C)c1[N+](=O)[O-]	-
COC(=O)N1CCC2(CC1)CN(C(c1ccccc1)c1ccccc1)C2	-
CN1/C(=C/c2cc[n+](C)c3ccccc23)C=Cc2ccccc21	10µM
CC(OC(=O)C1CCCCC1)c1nc2ccccc2[nH]1 (stereo not drawn)	-
CN(C)c1ccc(C(c2ccc(N(C)C)cc2)c2ccc([N+](=O)[O-])cc2)cc1	14µM
Cn1cccc1/C=N/N1CCN(Cc2cccc3ccccc23)CC1	18µM
COc1cccc(/C=N/Nc2cc(Cl)nc(C)n2)c1O	-
Clc1ccccc1CNc1ncnc2nc[nH]c12	-
CC(=O)NC(C(=O)O)C(C)(C)SN=O (stereo not drawn)	-
CC(C)Oc1ccc2c(=O)c3cc(C(=O)O)ccc3oc2c1	-
O=C1/C(=C/c2ccncc2)CCC/C1=C\c1ccncc1	22µM
O=C(O)CCC(=O)N1CCCC1C(=O)O (stereo not drawn)	-
CC(C)(C)c1ccc([C@@H](O)CCCN2CCC(C(O)(c3ccccc3)c3ccccc3)CC2)cc1	-
CCCCCCCCNC(C)C(O)c1ccc(SC(C)C)cc1 (stereo not drawn)	35µM!
Cc1nc(NCc2ccccc2)c2nc(-c3ccccc3)n(CCN3CCCC3)c2n1	-
SMILES	ERK EGF block
COC(=O)COc1ccc2c(=O)c(-c3ccccc3)coc2c1	-
O=[N+]([O-])c1ccc(-c2cn3nc(-c4ccccc4)c(-c4ccccc4)nc3n2)cc1	-
O=C(Nc1ccccc1)N1CC[C@@]2(CCCN(C(=O)c3cccc(F)c3)C2)C1	-
Cc1c(C)n(CC(O)CNc2ccccc2)c2ccccc12 (stereo not drawn)	-
Cc1ccc(-n2nc(C)c3onc(C)c3c2=O)cc1	-
Oc1ccc(/C=N/n2cnn(Cc3ccccc3Cl)c2=S)c(O)c1	-
COc1ccccc1C/C(N)=N/OC(=O)/C=C/c1ccccc1	-
COC(=O)[C@@H](NC(=O)O[C@@H]1C(=O)c2cc(Br)ccc2O[C@H]1c1ccc2c(c1)OCO2)C(C)C	-
COc1ccc(CNC(=O)Nc2cc(C)ccc2C)cc1	-
COc1ccc(C(CCN2CCN(c3ccccc3)CC2)c2c(O)cc(OC)cc2OC)cc1 (stereo not drawn)	-
Cc1csc(SCc2nc3scc(-c4ccccc4)c3c(=O)[nH]2)n1	-
CCCCCCCCCCCCCCCCCCOC[C@@H](O)COP(=O)([O-])OCC[N+](C)(C)C	-
COc1cc2ncnc(NCc3ccco3)c2cc1OC	22µM
CN1/C(=C\C=N\O)C(C)(C)c2ccccc21	-
CCN1/C(=C/c2cc[n+](C)cc2)C=Cc2cc(C)ccc21	16µM
COC(=O)c1c(NC(=O)c2ccccc2)sc2c1CC(C)(C)NC2(C)C	-
C=CCOC(=O)NC(CC(=Nc1ccc(OC)cc1)C(=O)OC)c1ccccc1 (stereo not drawn)	-
COc1cccc(/C=C/C(=O)O)c1C(C)C	-
CC(=O)Oc1cc(OC(C)=O)c2c(c1)OC(c1ccc(OC(C)=O)c(OC(C)=O)c1)C(OC(C)=O)C2 (stereo not drawn)	-
CCO[C@H]1OC(C(=O)NCc2ccccc2)=C[C@@H](C2CC2)[C@@H]1CCCO	-
Cc1ccccc1Nc1nc(N)nc(CN(C)Cc2ccccc2Cl)n1	-
CN=c1scc(-c2ccco2)n1/N=C/c1ccc(O)c(O)c1	-
C[C@H]1C2=C3C(C[C@H]4C(=O)N(c5ccccc5)C(=O)[C@H]4[C@H]3[C@@]3(Cc4ccccc4)C(=NCCc4c[nH]c5ccccc45)OC(=O)N3C2=O)[C@H]2C(=O)N(c3ccccc3)C(=O)[C@H]21 (stereo partly drawn)	-
CC1=CC(=O)[C@@H]2C[C@H]1C2(C)C	-
O=C1NN(c2ccccc2)C(=O)/C1=C/c1ccc(-c2ccc(Cl)c(C(=O)O)c2)o1	-
SMILES	ERK EGF block
O=[N+]([O-])c1ccc(O)c(Nc2ncnc3ccc(Br)cc23)c1	25µM
CCC1=C2CC[C@H]3C(=O)N(CC)C(=O)[C@H]3[C@H]2[C@@]2(Cc3ccccc3)C(=NCC3CC3)OC(=O)N2C1=O	-
C[C@@H]1OC(OC2CC[C@@]3(C)C(CC[C@@]4(C)C3CC=C3C5CC(C)(C)CC[C@]5(C(=O)OC5OCC(O)[C@@H](O)[C@@H]5OC5O[C@@H](C)[C@H](O[C@H]6OC(CO)C(O)C(O)C6O)C(O)C5O)C(O)C[C@@]34C)C2(C)C)C(O)C(O)[C@H]1OC1OCC(O)C(O)[C@H]1O (stereo partly drawn)	14µM
CCN1C(=O)/C(=C\C=C2/C=CC=CN2CC)SC1=S	25µM
CN(C)c1ncc2nc(CCc3ccccc3)c(=O)n(C[C@H]3CCCO3)c2n1	-
Cc1sc2ncnc(N)c2c1C	-
Oc1c(N=NC(=S)Nc2ccccc2F)c2ccccc2n1Cc1ccccc1Cl	14µM
Cc1ccnc(NC(=O)c2sc3cc(Cl)ccc3c2Cl)c1	-
COC(=O)[C@@]1(Cc2ccc(OC)cc2)[C@H]2c3cc(C(=O)N(C)C)n(Cc4nc5ccccc5[nH]4)c3C[C@H]2CN1C(=O)c1ccccc1	-
